Results as given in PubChem BioAssay (NCATS).
“And” between values parts separate entries of the source, which are not always exact repeats. Equal entries are not always repeated. Records with an inconclusive call do not appear. The source made the active and inactive calls. Unless noted, calls come from the whole dose curve; as a rule, active = well fitted curve in the direction sought with a large enough effect; inconclusive = small, poorly fitted or top-dose-only effect, or another doubt; inactive = no such curve, though single readings can be large; an effect the other way counts as inactive or inconclusive.

Tests used:
[1] = qHTS assay for small molecule agonists of the antioxidant response element (ARE) signaling pathway measured by Nrf2-dependant transcriptional activity (AID 720636; active = well fitted curve in the direction sought with a large enough effect in the repeat runs; an effect the other way counts as inactive or inconclusive;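 note: HepG2 cells with an ARE-driven luciferase reporter; % of control where 0% means no effect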)
Outline: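 We exposed ARE-luc HepG2 cells, seeded in assay medium with 1% dialyzed FBS and allowed 6 hr to adhere, to test compounds overnight (16 hr, 37 C) before measuring luciferase with ONE-Glo.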

[2] = qHTS assay for small molecule agonists of the antioxidant response element (ARE) signaling pathway measured by Nrf2-dependant transcriptional activity - cell viability counter screen (AID 720653; active = well fitted curve in the direction sought with a large enough effect in the repeat runs; an effect the other way counts as inactive or inconclusive; note: % is set by controls: 0 for no effect and ±100 for the full control effect); settings: ARE-bla HepG2 viability, CellTiter-Glo ATP luminescence, 16 h; hits give low values
Outline: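 ARE-bla HepG2 cells treated with compounds for 16 h at 37C; this counter screen measures viability as intracellular ATP by CellTiter-Glo luminescence after 30 min at room temperature.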

[3] = qHTS Assay for Identifying Gametocytocidal Compounds (AID 743244);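 note: % is set by controls: 0 for no effect and ±100 for the full control effect; actives lower the fluorescent signal which means gametocytes are killed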; settings: P. falciparum 3D7 stage III-V gametocytes, alamarBlue, 72 h; max response: hits give low values
Outline: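 Fluorescence at Ex 525/Em 598 nm, recorded 24 h after alamarBlue addition, reports residual metabolic activity of 3D7 gametocytes (stages III–V) following 72 h compound exposure at 37 °C, 5% CO2.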

[4] = qHTS assay for cell viability of HEK293 cells (AID 743288); settings: ATP luminescence (CellTiter-Glo), 18 h, hits give low values; note: % is set by controls: 0 for no effect and ±100 for the full control effect; nearly all actives have a fitted effect of over 50% in size
Outline: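 Parental HEK293 cells were seeded at 2,000 cells/well, rested at least 5 h at 37 C, then exposed to compounds in DMSO for 18 h at 37 C. Viability was read as ATP-dependent luciferase luminescence after 30 min at room temperature.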

[5] = qHTS assay for cell viability of the p53RE-bla HCT-116 cell line (AID 743292); note: % is set by controls: 0 for no effect and ±100 for the full control effect; nearly all actives have a fitted effect of over 55% in size
Outline: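 In this qHTS counter-screen, metabolically competent p53RE-bla HCT-116 cells were counted via their ATP content. Compounds were applied for 16 h at 37 C and luciferase-coupled luminescence was measured.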

[6] = qHTS for Activators of Parkin Expression: LOPAC Validation Assay (FLuc Reporter) (AID 720573;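 note: 0% = DMSO and 100% = positive control compounds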)
Outline: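 Neuronal cell line stably carrying FLuc/NLuc coincidence reporter under Parkin promoter; cells plated 24 h, then compounds added in 7-point dose response for 24 h at 37 C. FLuc luminescence read; normalized to DMSO and positive control (100%).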

[7] = biological target: T1, Hexokinase-4 (Homo sapiens) + Glucokinase regulatory protein (Homo sapiens) (UniProt P35557+Q14397); assay: qHTS assay for inhibitors of recombinant human GCK-GKRP interaction: Diaphorase-coupled assay (AID 743205)
Outline: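 GST-GCK (10 nM) with FLAG-GKRP (10 nM), 5 mM glucose and 0.4 mM ATP in pH 7.6 Hepes; compounds preincubated 20 min with substrate. G6PDH/diaphorase coupling converts resazurin to resorufin, read kinetically (ex 525/em 590 nm) for 30 min.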

[8] = biological target: T1, Hexokinase-4 (Homo sapiens) + Glucokinase regulatory protein (Homo sapiens); assay: qHTS assay for inhibitors of recombinant human GCK-GKRP interaction: ADP-Glo assay (AID 743206);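 note: plate controls were DMSO plus enzyme for no effect and no enzyme for full effect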
Outline: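 GST-GCK and FLAG-GKRP (15 nM each in the dispensed mix, with 2 uM S6P) react with 0.4 mM ATP and 5 mM glucose (final) in Hepes pH 7.6 for 60 min at room temperature. ADP is measured by ADP-Glo luminescence.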

[9] = biological target: T1, Hexokinase-4 (Homo sapiens) + Glucokinase regulatory protein (Homo sapiens); assay: qHTS assay for inhibitors of recombinant human GCK-GKRP interaction: HTRF assay (AID 743207);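 note: 0% = DMSO with GCK present and -100% = DMSO wells lacking GCK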
Outline: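 GST-GCK and FLAG-GKRP (5 nM each) were combined with 2 uM S6P in pH 7.1 Hepes/MgCl2/KCl/DTT buffer, then compound and anti-FLAG XL665/anti-GST K antibodies were added. After 60 min at room temperature, HTRF 665/615 nm emission was read.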

Measured: max response

T1 sequence (P35557 whole entry, looked up): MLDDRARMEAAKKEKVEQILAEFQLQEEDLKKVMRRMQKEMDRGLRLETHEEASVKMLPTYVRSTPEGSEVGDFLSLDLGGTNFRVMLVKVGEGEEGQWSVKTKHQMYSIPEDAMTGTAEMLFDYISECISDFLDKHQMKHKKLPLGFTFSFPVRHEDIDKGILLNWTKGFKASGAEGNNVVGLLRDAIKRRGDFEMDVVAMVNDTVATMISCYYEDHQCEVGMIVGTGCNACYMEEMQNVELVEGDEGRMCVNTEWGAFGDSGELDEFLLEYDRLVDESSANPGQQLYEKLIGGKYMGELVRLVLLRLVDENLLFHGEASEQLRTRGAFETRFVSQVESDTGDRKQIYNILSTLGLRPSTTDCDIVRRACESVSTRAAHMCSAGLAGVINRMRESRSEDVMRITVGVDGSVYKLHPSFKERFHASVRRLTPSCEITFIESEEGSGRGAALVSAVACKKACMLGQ
T1 sequence (Q14397 whole entry, looked up): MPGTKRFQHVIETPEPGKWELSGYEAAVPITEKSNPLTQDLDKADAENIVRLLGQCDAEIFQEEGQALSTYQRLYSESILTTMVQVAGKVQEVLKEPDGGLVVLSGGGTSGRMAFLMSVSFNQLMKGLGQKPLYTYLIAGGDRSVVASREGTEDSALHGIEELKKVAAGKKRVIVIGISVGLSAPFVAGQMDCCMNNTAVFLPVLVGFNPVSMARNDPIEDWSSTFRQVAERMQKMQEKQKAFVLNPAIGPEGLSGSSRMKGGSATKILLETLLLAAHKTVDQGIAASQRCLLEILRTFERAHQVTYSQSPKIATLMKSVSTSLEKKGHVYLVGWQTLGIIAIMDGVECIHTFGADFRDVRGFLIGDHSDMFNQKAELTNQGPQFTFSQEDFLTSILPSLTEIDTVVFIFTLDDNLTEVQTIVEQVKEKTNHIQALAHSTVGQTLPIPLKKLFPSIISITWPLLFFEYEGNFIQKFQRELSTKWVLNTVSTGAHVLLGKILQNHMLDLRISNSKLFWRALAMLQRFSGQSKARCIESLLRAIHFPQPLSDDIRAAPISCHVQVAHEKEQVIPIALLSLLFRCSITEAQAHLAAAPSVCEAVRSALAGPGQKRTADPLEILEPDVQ

NC(=O)c1ccccc1O
inactive: [1] | [2] -0.33% | [3] -5.71% | [4] -5% | [5]

CC(C)[N+](C)(C)CC(O)COc1cccc2ccccc12 (stereo not drawn)
inactive: [3] -10.5%

NC(N)=NCc1cccc(I)c1
inactive: [6] | [7] | [8] | [9] | [3] 10% and 7.9%

COc1ccc(C(Cl)=C(c2ccc(OC)cc2)c2ccc(OC)cc2)cc1
inactive: [1] | [2] -11.1% | [4] -29.7% | [5]

Cc1cc(CC(=O)O)c(C)n1-c1ccc(Cl)cc1
inactive: [3] -9.92%

CN=C(N)NCCC[C@H](N)C(=O)O
inactive: [6] | [7] | [8] | [9] | [3] -7.79% and 5.96% and -18.7%

CN(C)C(=O)Nc1ccc(Cl)c(Cl)c1
inactive: [2] 12.2% | [3] -3.3% | [4] -11.4% | [5]

CCC1Nc2cc(Cl)c(S(N)(=O)=O)cc2S(=O)(=O)N1 (stereo not drawn)
inactive: [3] 7.47%

C=C[C@@]1(C)CC(=O)[C@]2(O)[C@@]3(C)[C@@H](O)CCC(C)(C)[C@@H]3[C@H](O)[C@H](OC(C)=O)[C@@]2(C)O1
inactive: [2] 4.11% | [3] -8.6% | [4] -8.77% | [5]

CCCCCCCC/C=C\CCCCCCCCN
inactive: [1] | [2] 3.81% | [4] -0.943% | [5]

CC[N+](C)(CC)CCOC(=O)C(O)(c1ccccc1)C1CCCCC1 (stereo not drawn)
inactive: [3] -1.51%

O=C(CCCN1CC=C(n2c(=O)[nH]c3ccccc32)CC1)c1ccc(F)cc1
inactive: [3] 7.51%

COc1cc([C@H]2Oc3cc([C@H]4Oc5cc(O)cc(O)c5C(=O)[C@@H]4O)ccc3O[C@@H]2CO)ccc1O
inactive: [1] | [2] -21.7% | [3] -1.37% | [4] 5.85% | [5]

CCOc1ccccc1C(N)=O
inactive: [1] | [2] 5.3% | [3] 14% | [4] 9.95% | [5]

O=C(O)c1ccc(S(=O)(=O)N(Cl)Cl)cc1
inactive: [1] | [2] 7.82% | [3] -8.91% | [4] 0.513% | [5]

CCCCCCCCCCCCCCCC(=O)O
inactive: [1] | [2] -12.5% | [4] -2.84% | [5]

COc1ccc(C(=O)c2ccccc2)c(O)c1
inactive: [2] 6% and -1.76% | [3] -10.7% | [4] -9.22% and -8.85% | [5]

CCCCCCCCCCCCCCCCO
inactive: [1] | [2] -4.14% | [3] 19.3% | [4] -3.2%

NCCNc1cccc2ccccc12
inactive: [1] | [2] -8.07% and -42.5% | [4] -10.4% and -20.5% | [5]

CCCCCCCCOc1ccc(C(=O)c2ccccc2)c(O)c1
inactive: [1] | [2] -12.5% | [3] -5.25% | [4] -9.08% | [5]

C=C[C@H]1CN2CC[C@H]1C[C@@H]2[C@@H](O)c1ccnc2ccc(OC)cc12
inactive: [1] | [2] 21.8% | [4] -3.56% | [5]

CC(C)(C)NC[C@H](O)COc1nsnc1N1CCOCC1
inactive: [6] | [7] | [8] | [9] | [3] -3.64%

C#C[C@]1(O)CC[C@H]2[C@@H]3CCC4=Cc5oncc5C[C@]4(C)[C@H]3CC[C@@]21C
inactive: [1] | [2] 1.42% | [4] -10.7% | [5]

CCCN(CCC)S(=O)(=O)c1ccc(C(=O)O)cc1
inactive: [1] | [2] 9.27% and -1.08% | [3] 12.9% | [4] 7.44% and -5.93% | [5]

CCCCCCCCCCCCCC(=O)OC(C)C
inactive: [1] | [2] -11.9% | [3] -3.41% | [4] -1.19% | [5]

CC1(C)OC[C@@H]2O[C@@]3(C(=O)O)OC(C)(C)O[C@H]3[C@@H]2O1
inactive: [1] | [2] -0.898% | [3] -4.16% | [4] -6.28% | [5]

CC1(COc2ccc(CC3SC(=O)NC3=O)cc2)CCCCC1 (stereo not drawn)
inactive: [2] -9.6% | [3] 2.09% | [4] -6.86%
